Where “and” joins values, the source holds several entries; their conditions need not be identical. Identical values can stand only once. Results filed as inconclusive are left out. A call without a number means that no potency is given here. More than one record can exist for a structure, and the calls need not agree. Calls of active or inactive are those of the source. Unless noted, calls come from the whole dose curve; as a rule, active = well fitted curve in the direction sought with a large enough effect in the repeat runs; inconclusive = weak or mixed curves; inactive = no such curve, though single readings can be large; an effect the other way counts as inactive or inconclusive.
How the values were obtained:
[1] = qHTS assay to identify small molecule agonists of the vitamin D receptor (VDR) signaling pathway - cell viability counter screen (AID 743224); note: nearly all actives have a fitted effect of over 50% in size; note: potency is the fitted concentration of half-maximal effect; for activity change, negative = cytotoxicity: series mostly up to about 63 µM
Outline: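 Cells: VDR-bla, 2,000/well, settled 4 h. Treatment: compounds in DMSO, 16 h, 37C/5% CO2. Readout: CellTiter-Glo luminescence after 30 min RT.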

[2] = qHTS assay to identify small molecule agonists of the endoplasmic reticulum stress response signaling pathway - cell viability counter screen (AID 1159517; calls by dose curve; note: nearly all actives have a fitted effect of over 50% in size; note: potency is the fitted concentration of half-maximal effect;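 for activity change, negative = cytotoxicity: HeLa cells carrying an ER stress response element beta-lactamase reporter; series mostly up to about 61 µM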)
Outline: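 After overnight attachment, ESRE-bla HeLa cells were treated with Tox21 library compounds for 5 hr. CellTiter-Glo luminescence, read 30 min post-addition at room temperature, reported viability.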

[3] = qHTS assay to identify small molecule antagonists of the retinoid-related orphan receptor gamma (ROR-gamma) signaling pathway - cell viability counter screen (AID 1159520); note: nearly all actives have a fitted effect of over 50% in size; note: potency is the fitted concentration of half-maximal effect
Outline: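 Cytotoxicity was read from cellular ATP (CellTiter-Glo luminescence) after 16 hr at 37 C with 1 uM doxycycline induction. The inducer was added 2 hr after compound transfer to Tet-on ROR gamma CHO cells.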

[4] = biological target: Nuclear receptor ROR-gamma (Homo sapiens) (UniProt P51449); assay: qHTS assay to identify small molecule antagonists of the retinoid-related orphan receptor gamma (ROR-gamma) signaling pathway (AID 1159521; note: nearly all actives have a fitted effect of over 50% in size; note: potency is the fitted concentration of half-maximal effect;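 for activity change, negative = inhibition: CHO cells with doxycycline inducible ROR-gamma driving an RORE luciferase reporter; top concentration of the series differs between compounds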)
Outline: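 Inducible-expression reporter assay: doxycycline (1 uM final) switched on RORγ in CHO cells bearing a ROR response element-luciferase construct, with test compounds present from 2 h beforehand. Decreased luminescence after 16 h defined antagonist activity.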

[5] = qHTS assay to identify small molecule agonists of the AP-1 signaling pathway - cell viability counter screen (AID 1159525; calls by dose curve; note: nearly all actives have a fitted effect of over 55% in size; note: potency is the fitted concentration of half-maximal effect)
Outline: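 Intracellular ATP by Cell Titer Glo luminescence (30 min, RT) in the same ME-180 AP-1-bla wells after the 5 h compound exposure at 37 °C. Normalised to tetra n-octyl ammonium bromide and DMSO controls.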

[6] = qHTS assay to identify small molecule antagonists of the retinoid acid receptor (RAR) signaling pathway - cell viability counter screen (AID 1159551); note: nearly all actives have a fitted effect of over 35% in size; note: potency is the fitted concentration of half-maximal effect
Outline: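 Cells (C3RL4) are plated, incubated overnight, dosed with compound in DMSO, then given retinol at 1 uM final. After 6 h at 37 C, CellTiter-Glo is added and luminescence read following 30 min at room temperature.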

[7] = qHTS assay to identify small molecule agonists of the retinoic acid receptor (RAR) signaling pathway (AID 1159553)
Outline: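 Seed C3RL4 reporter cells at 1,000 per well and incubate overnight at 37 C. Add compounds in DMSO, incubate 6 hr. Add luciferase reagent, wait 30 min at room temperature, read luminescence.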

[8] = qHTS assay to identify small molecule antagonists of the vitamin D receptor (VDR) signaling pathway - cell viability counter screen (AID 743225); note: nearly all actives have a fitted effect of over 50% in size; note: potency is the fitted concentration of half-maximal effect
Outline: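 Same-well multiplex: following 16 h treatment of HEK 293T cells carrying a UAS-driven beta-lactamase reporter with compound and agonist (3 nM final), and a 2 h FRET substrate step, CellTiter-Glo was added and luminescence read after 30 min.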

[9] = qHTS assay to identify small molecule agonists of the RXR signaling pathway - cell viability counter screen (AID 1159529); note: nearly all actives have a fitted effect of over 50% in size; note: potency is the fitted concentration of half-maximal effect; for activity change, negative = cytotoxicity: series mostly up to about 77 µM
Outline: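 Counter screen: CellTiter-Glo luminescence. Cells: RXR-alpha-UAS-bla HEK 293T. Medium: 2% charcoal-stripped FBS. Treatment: 16 h, 37 C. Reagent incubation: 30 min, RT.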

[10] = qHTS assay to identify small molecule antagonists of the retinoic acid receptor (RAR) signaling pathway (AID 1159552; note: nearly all actives have a fitted effect of over 50% in size; note: potency is the fitted concentration of half-maximal effect)
Outline: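 Antagonism of retinol-induced RARE reporter activity was measured in C3RL4 cells. Exposure to compounds and 1 uM final retinol lasted 6 hr at 37 C, with luminescence as endpoint.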

[11] = qHTS assay to identify small molecule antagonists of the estrogen related receptor (ERR) signaling pathway from Tox21 library - cell viability counter screen (AID 1224834); note: nearly all actives have a fitted effect of over 30% in size; note: potency is the fitted concentration of half-maximal effect
Outline: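 ERR cells, 2,000/well; 6 h settle at 37 C/5% CO2; pin-tool compound transfer in DMSO; 17.5 h at 37 C; CellTiter-Fluor, 30 min; fluorescence intensity.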

[12] = qHTS assay to identify small molecule antagonists of the estrogen related receptor (ERR) signaling pathway - cell viability counter screen (AID 1224818); note: potency is the fitted concentration of half-maximal effect;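 note: viability measured after 17.5 h of compound exposure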; for viability change, negative = cytotoxic: series mostly up to about 46 µM
Outline: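 ERR cells, 2,000/well; 6 h settle at 37 C/5% CO2; compound pin transfer (DMSO); 17.5 h at 37 C; CellTiter-Fluor, 30 min, fluorescence read.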

[13] = qHTS assay to identify small molecule antagonists of the estrogen related receptor (ERR) signaling pathway (AID 1224819)
Outline: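 qHTS in ERR cells, 2,000/well, 1536 format. Cpd (DMSO) added after 6 h settle, 18 h 37 C. One-Glo luminescence, 30 min RT.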

[14] = qHTS assay to identify small molecule agonists of the estrogen related receptor (ERR) signaling pathway (AID 1224820)
Outline: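 Luminescence readout (One-Glo, 30 min RT) from NTP-supplied ERR cell line exposed to compounds for 18 h at 37 C. Cells seeded 2,000 per well and pre-incubated 6 h before pin-tool compound transfer.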

[15] = qHTS assay to identify small molecule agonists of the estrogen related receptor signaling pathway with the pleiotropic PPARgamma coactivator (PGC) (AID 1224823)
Outline: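 Luminescence readout (One-Glo, 30 min RT) from PGC/ERR cell line treated 18 h at 37 C with pin-tool-delivered DMSO compound solutions; cells plated 6 h before dosing. Quantitative HTS format.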

[16] = biological target: Retinoic acid receptor RXR-alpha (Homo sapiens) (UniProt P19793); assay: qHTS assay to identify small molecule agonists of the RXR signaling pathway (AID 1159527; calls by dose curve; note: nearly all actives have a fitted effect of over 35% in size)
Outline: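 Compounds in DMSO were added to RXR-alpha-UAS-bla HEK 293T cells kept in 2% charcoal-stripped serum, and incubated 16 hr at 37 C with 5% CO2. Reporter signal came from a 2 hr B/G FRET substrate step.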

[17] = qHTS assay to identify small molecule agonists of the AP-1 signaling pathway (AID 1159526; calls by dose curve)

Retinoic acid receptor RXR-alpha (Homo sapiens), sequence (P19793 whole entry, looked up): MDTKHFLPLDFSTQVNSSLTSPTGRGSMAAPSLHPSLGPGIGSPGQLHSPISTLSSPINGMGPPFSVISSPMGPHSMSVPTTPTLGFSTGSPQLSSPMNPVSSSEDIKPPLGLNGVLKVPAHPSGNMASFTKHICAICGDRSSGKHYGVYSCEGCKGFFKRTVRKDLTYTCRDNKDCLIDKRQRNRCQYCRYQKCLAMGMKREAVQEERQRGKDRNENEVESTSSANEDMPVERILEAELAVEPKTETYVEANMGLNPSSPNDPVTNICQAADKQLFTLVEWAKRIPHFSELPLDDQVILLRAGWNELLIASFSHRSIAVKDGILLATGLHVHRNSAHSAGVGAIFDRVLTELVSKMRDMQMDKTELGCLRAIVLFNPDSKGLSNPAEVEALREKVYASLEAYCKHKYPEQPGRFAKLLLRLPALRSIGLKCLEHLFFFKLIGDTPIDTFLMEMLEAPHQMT

In the case of `CC1CCCCN1CCCOC(=O)c1ccc(OC2CCCCC2)cc1` (configuration not stated), the Potency [1] is reported as “inactive”, the Potency [2] is reported as “inactive” and the Potency [3] is reported as “inactive”. For the same compound, the Potency [4] was 11.9 µM (active), the Potency [5] was “inactive” and the Potency [6] was “inactive”. For the same compound, the Potency [7] was “inactive”.
For `CCC1(c2cnc[nH]2)Cc2ccccc2C1`, the Potency [1] was “inactive”, the Potency [8] was “inactive” and the Potency [2] was “inactive”. The Potency [3] was “inactive”, the Potency [4] was “inactive” and the Potency [5] was “inactive”. For the same compound, the Potency [9] was “inactive”, the Potency [6] was “inactive” and the Potency [10] was “inactive”. For the same compound, the Potency [7] was “inactive”.
In the case of `CCN=c1cc2oc3cc(NCC)c(C)cc3c(-c3ccccc3C(=O)OCC)c-2cc1C`, the Potency [8] is reported as 48.8 µM (active) and 24.5 µM (active), the Potency [2] is reported as 24.5 µM (active) and 38.9 µM (active) and the Potency [3] is reported as 27.2 µM (active) and 24.3 µM (active). The Potency [4] was 3.84 µM (active) and 6.86 µM (active), the Potency [9] was 38.8 µM (active) and 49 µM (active) and the Potency [6] was 60.9 µM (active) and 48.6 µM (active). The Potency [10] was 24.2 µM (active) and 24.3 µM (active) and the Potency [11] was 272 nM (active) and 243 nM (active).
With `C=C(c1ccc(C(=O)O)cc1)c1cc2c(cc1C)C(C)(C)CCC2(C)C` the Potency [1] was 21.9 µM (active) and inactive, the Potency [8] was 21.3 µM (active) and the Potency [2] was 24.5 µM (active) and 19 µM (active). For the same compound, the Potency [3] was 30.6 µM (active), the Potency [4] was 24.3 µM (active) and 23.7 µM (active) and the Potency [5] was 30.9 µM (active). For the same compound, the Potency [9] was 49 µM (active) and 23.9 µM (active), the Potency [6] was 61.1 µM (active) and the Potency [11] was 54.5 µM (active).
For `CCCCCCCCCCCC(=O)N(CC)CC`, the Potency [8] was “inactive”, the Potency [2] was “inactive” and the Potency [3] was “inactive”. The Potency [4] was “inactive”, the Potency [5] was “inactive” and the Potency [9] was “inactive”. For the same compound, the Potency [6] was “inactive”, the Potency [10] was “inactive” and the Potency [7] was “inactive”.
In the case of `CC1CCCNC1` (configuration not stated), the Potency [1] is reported as 47.9 µM (active), the Potency [8] is reported as “inactive” and the Potency [2] is reported as “inactive”. The Potency [3] was “inactive”, the Potency [4] was “inactive” and the Potency [5] was “inactive”. The Potency [6] was “inactive” and the Potency [11] was “inactive”.
For `O=C(O)Cc1ccc(OCCNC[C@H](O)c2ccccc2)cc1`, the Potency [8] was “inactive”, the Potency [2] was “inactive” and the Potency [3] was “inactive”. For the same compound, the Potency [4] was “inactive”, the Potency [5] was “inactive” and the Potency [9] was “inactive”. For the same compound, the Potency [6] was “inactive”, the Potency [10] was “inactive” and the Potency [11] was “inactive”.
In the case of `CSc1c(Cl)c(Cl)c(Cl)c(Cl)c1Cl`, the Potency [8] is reported as “inactive”, the Potency [2] is reported as 54.6 µM (active) and the Potency [3] is reported as “inactive”. For the same compound, the Potency [4] was “inactive”, the Potency [9] was 43.4 µM (active) and the Potency [10] was “inactive”. For the same compound, the Potency [7] was “inactive”.
For `c1cc(OCC2CO2)cc(OCC2CO2)c1` (configuration not stated), the Potency [8] was “inactive”, the Potency [2] was “inactive” and the Potency [3] was “inactive”. For the same compound, the Potency [4] was 48.2 µM (active), the Potency [5] was “inactive” and the Potency [9] was 48.6 µM (active). The Potency [6] was “inactive” and the Potency [11] was 60.6 µM (active).
With `C/C=C/C=N/NC(=O)c1ccncc1` the Potency [8] was “inactive”, the Potency [2] was “inactive” and the Potency [3] was “inactive”. The Potency [4] was “inactive”, the Potency [5] was “inactive” and the Potency [9] was “inactive”. The Potency [6] was “inactive”, the Potency [10] was “inactive” and the Potency [7] was “inactive”. The Potency [11] was “inactive”.
With `Clc1ccc(C(c2ccccc2Cl)C(Cl)Cl)cc1` (configuration not stated) the Potency [1] was 49 µM (active) and inactive, the Potency [8] was “inactive” and the Potency [2] was 49 µM (active). For the same compound, the Potency [3] was “inactive”, the Potency [4] was “inactive” and the Potency [5] was 43.6 µM (active) and 23.9 µM (active). The Potency [9] was 34.7 µM (active) and 23.9 µM (active), the Potency [6] was “inactive” and the Potency [10] was 54.5 µM (active). The Potency [12] was “inactive” and the Potency [11] was “inactive”.
For `Cc1cc2c(C(C)C)c(O)c(O)c(C=O)c2c(O)c1-c1c(C)cc2c(C(C)C)c(O)c(O)c(C=O)c2c1O`, the Potency [1] was 11.9 µM (active), the Potency [8] was 9.52 µM (active) and the Potency [2] was 10.7 µM (active). For the same compound, the Potency [3] was 26.6 µM (active), the Potency [4] was 10.6 µM (active) and the Potency [5] was “inactive”. For the same compound, the Potency [9] was 21.3 µM (active), the Potency [6] was “inactive” and the Potency [10] was “inactive”. For the same compound, the Potency [7] was “inactive”, the Potency [12] was 10.2 µM (active) and the Potency [13] was 2.76 µM (active). The outcome [14] was “inactive” and the outcome [15] was “inactive”.
For `O=C1C=CC(=O)N1c1ccccc1`, the Potency [1] was 11 µM (active), the Potency [8] was 15.5 µM (active) and the Potency [2] was 34.7 µM (active). For the same compound, the Potency [3] was 15.4 µM (active), the Potency [4] was 7.7 µM (active) and the Potency [5] was 24.5 µM (active). For the same compound, the Potency [16] was “inactive”, the Potency [9] was 15.5 µM (active) and the Potency [6] was 30.6 µM (active). The Potency [10] was 6.11 µM (active).
With `N#CSCSc1nc2ccccc2s1` the Potency [8] was 15.5 µM (active), the Potency [2] was 12.3 µM (active) and the Potency [3] was 4.33 µM (active). The Potency [4] was 13.7 µM (active), the Potency [5] was 43.6 µM (active) and the Potency [6] was 61.1 µM (active). The Potency [10] was 17.2 µM (active) and the Potency [11] was 61.1 µM (active).
In the case of `NC1(c2ccc(-c3nc4ccn5c(=O)[nH]nc5c4cc3-c3ccccc3)cc2)CCC1`, the Potency [8] is reported as 21.3 µM (active), the Potency [2] is reported as “inactive” and the Potency [3] is reported as 29.8 µM (active). For the same compound, the Potency [4] was 0.596 µM (active), the Potency [9] was 21.3 µM (active) and the Potency [10] was 11.9 µM (active). The Potency [11] was 13.3 µM (active).
In the case of `CC(=O)Oc1ccc(C2(c3ccc(OC(C)=O)cc3)Oc3ccccc3NC2=O)cc1`, the Potency [1] is reported as “inactive”, the Potency [8] is reported as “inactive” and the Potency [2] is reported as “inactive”. The Potency [3] was “inactive”, the Potency [4] was 26.6 µM (active) and the Potency [17] was “inactive”. For the same compound, the Potency [9] was “inactive” and the Potency [6] was “inactive”.
For `N[C@@H](CSSC[C@H](N)C(=O)O)C(=O)O`, the viability change, negative = cytotoxic [8] was 6.19% [at 0.628 µM] (inactive), the activity change, negative = cytotoxicity [2] was 2.61% [at 0.628 µM] (inactive) and the activity, negative = cytotoxicity [3] was 0.408% [at 0.349 µM] (inactive). For the same compound, the activity change, negative = inhibition [4] was -16.9% [at 0.35 µM] (inactive), the viability change, negative = cytotoxic [5] was 3.93% [at 0.29 µM] (inactive) and the activity change, negative = cytotoxicity [9] was -20.1% [at 0.29 µM] (inactive). The activity change, negative = cytotoxicity [6] was -1.26% [at 0.349 µM] (inactive), the activity, negative = inhibition [10] was 36.8% [at 0.349 µM] (inactive) and the viability change, negative = cytotoxic [11] was 4.71% [at 0.349 µM] (inactive).
